Measurements published in PubChem BioAssay (EPA / NIEHS).
Inconclusive results are not listed. Active and inactive are the calls of the source. The calls were made as follows: active = hit-call score of the fitted dose curve at least 0.9, where 1 is the maximum; inconclusive = response in the unintended direction; inactive = score below 0.9.

What follows are compounds tested against Estrogen receptor (Homo sapiens) (UniProt P03372) (assay: NVS_NR_hER: NovaScreen (NVS) Nuclear Receptor Binding Assay for human Estrogen Receptor (ER) (AID 2283348)).
Sequence of Estrogen receptor (Homo sapiens) (P03372 whole entry, looked up, the tested form may be a part): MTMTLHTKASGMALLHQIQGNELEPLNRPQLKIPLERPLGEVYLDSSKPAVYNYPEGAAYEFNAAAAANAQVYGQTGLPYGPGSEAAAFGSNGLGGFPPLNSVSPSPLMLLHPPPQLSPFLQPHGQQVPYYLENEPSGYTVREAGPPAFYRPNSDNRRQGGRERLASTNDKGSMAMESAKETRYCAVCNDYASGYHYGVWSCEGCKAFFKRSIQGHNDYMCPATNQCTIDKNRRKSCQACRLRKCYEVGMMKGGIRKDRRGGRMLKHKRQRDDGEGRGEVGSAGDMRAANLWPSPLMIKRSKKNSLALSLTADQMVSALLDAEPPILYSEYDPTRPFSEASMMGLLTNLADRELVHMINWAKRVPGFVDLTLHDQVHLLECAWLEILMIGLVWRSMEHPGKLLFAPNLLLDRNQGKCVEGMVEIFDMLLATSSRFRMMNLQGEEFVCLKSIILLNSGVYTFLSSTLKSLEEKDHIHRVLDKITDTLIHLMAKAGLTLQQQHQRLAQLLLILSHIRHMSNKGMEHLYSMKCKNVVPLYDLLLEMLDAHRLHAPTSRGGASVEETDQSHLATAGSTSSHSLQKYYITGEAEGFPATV
Method in brief: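 Cell-free radioligand binding with protein extracted from MCF7 cells; scintillation counting 18 hours after dosing. Loss of signal versus DMSO baseline read as displacement; primary single-concentration screen at 25 uM in duplicate, actives retested in concentration series.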

| SMILES | outcome |
| --- | --- |
| Oc1ccc(Cc2ccc(O)cc2)cc1 | inactive |
| CCCCCCCCCCCCBr | inactive |
| CCCCC(CC)C(=O)Cl (configuration not stated) | inactive |
| O=S(=O)(Oc1ccc(Cl)cc1)c1ccc(Cl)cc1 | inactive |

The compounds below were run against Estrogen receptor (Homo sapiens) (UniProt P03372) (assay: OT_ER_ERaERa_1440: Odyssey Thera (OT) 24-hour HEK293T Protein-Complementation Assay for Estrogen Receptor-alpha/-alpha Homodimer (AID 2283349);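 also: hits raise fluorescence above DMSO for agonists and antagonists alike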).
Method in brief: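 Readout is the rise in mean fluorescence from reporter fragment complementation when ERα LBD (aa 310-547) units dimerize in HEK293T cells. Measured 24 h after dosing and analysed as increase over DMSO control.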

| SMILES | outcome |
| --- | --- |
| C=CCN=C=S | inactive |
| N#Cc1cccnc1 | inactive |
| Cc1cc(Cl)ccc1OC(C)C(=O)O (configuration not stated) | inactive |
| Oc1c(Br)cc(Br)cc1Br | inactive |
| O=S1OC[C@@H]2[C@H](CO1)[C@]1(Cl)C(Cl)=C(Cl)[C@@]2(Cl)C1(Cl)Cl (some centres not stated) | inactive |
| CCOc1ccc(N)cc1 | inactive |
| O=C(O)COc1ccc(Cl)cc1 | inactive |
| CCCSP(=S)(OCC)Oc1ccc(SC)cc1 (configuration not stated) | inactive |
| CC(C)=CC1C(C(=O)OCc2cccc(Oc3ccccc3)c2)C1(C)C (configuration not stated) | inactive |
| CCN(CCO)CCO | inactive |
| O=C(NC(=O)c1c(F)cccc1F)Nc1ccc(Cl)cc1 | inactive |
| O=C(NC(=O)c1c(F)cccc1F)Nc1cc(Cl)c(OC(F)(F)C(F)C(F)(F)F)cc1Cl (configuration not stated) | inactive |
| O=CCCl | inactive |
